# Test results as given in article PMC11062922 (Nature Chemical Biology, 2023).
# Like-named read-outs stand apart in the source and are kept apart here.
# Tests used:
# AAK1 = test system: AAK1; parameters: species or system human, MV4-11 + K-562 + COLO205 + SK-N-BE2 + OVCAR-8; settings: read-out: apparent Kd, n = 1
# BMP2K = test system: BMP2K; parameters: species or system human, MV4-11 + K-562 + COLO205 + SK-N-BE2 + OVCAR-8; settings: read-out: apparent Kd, n = 1
# Q6ZSR9 = Q6ZSR9 (human, UniProt Q6ZSR9); parameters: species or system MV4-11 + K-562 + COLO205 + SK-N-BE2 + OVCAR-8; settings: read-out: apparent Kd, n = 1
# Q6ZSR9, sequence (Q6ZSR9 whole entry, looked up): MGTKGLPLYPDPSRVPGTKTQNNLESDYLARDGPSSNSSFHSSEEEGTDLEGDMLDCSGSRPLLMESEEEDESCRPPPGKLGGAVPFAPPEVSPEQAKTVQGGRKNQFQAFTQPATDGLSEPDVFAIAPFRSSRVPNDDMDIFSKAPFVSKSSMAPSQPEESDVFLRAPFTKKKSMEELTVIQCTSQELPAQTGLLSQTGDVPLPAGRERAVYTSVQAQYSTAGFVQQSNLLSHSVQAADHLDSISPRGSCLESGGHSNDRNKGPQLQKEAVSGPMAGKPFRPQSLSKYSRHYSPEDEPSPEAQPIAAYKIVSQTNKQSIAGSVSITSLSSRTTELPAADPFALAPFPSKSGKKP
# CSNK2A1;CSNK2A3 = test system: CSNK2A1;CSNK2A3; parameters: species or system human, MV4-11 + K-562 + COLO205 + SK-N-BE2 + OVCAR-8; settings: read-out: apparent Kd, n = 1
# CSNK2A2 = test system: CSNK2A2; parameters: species or system human, MV4-11 + K-562 + COLO205 + SK-N-BE2 + OVCAR-8; settings: read-out: apparent Kd, n = 1
# GAK = test system: GAK; parameters: species or system human, MV4-11 + K-562 + COLO205 + SK-N-BE2 + OVCAR-8; settings: read-out: apparent Kd, n = 1
# GSK3A = test system: GSK3A; parameters: species or system human, MV4-11 + K-562 + COLO205 + SK-N-BE2 + OVCAR-8; settings: read-out: apparent Kd, compound concentrations: 100 nM and 1000 nM (sheet 'Samples'), n = 1
# GSK3B = test system: GSK3B; parameters: species or system human, MV4-11 + K-562 + COLO205 + SK-N-BE2 + OVCAR-8; settings: read-out: apparent Kd, compound concentrations: 100 nM and 1000 nM (sheet 'Samples'), n = 1
# MELK = test system: MELK; parameters: species or system human, MV4-11 + K-562 + COLO205 + SK-N-BE2 + OVCAR-8; settings: read-out: apparent Kd, n = 1
# NUAK1 = test system: NUAK1; parameters: species or system human, MV4-11 + K-562 + COLO205 + SK-N-BE2 + OVCAR-8; settings: read-out: apparent Kd, compound concentrations: 100 nM and 1000 nM (sheet 'Samples'), n = 1
# PAK4 = test system: PAK4; parameters: species or system human, MV4-11 + K-562 + COLO205 + SK-N-BE2 + OVCAR-8; settings: read-out: apparent Kd, compound concentrations: 100 nM and 1000 nM (sheet 'Samples'), n = 1
# RET = test system: RET; parameters: species or system human, MV4-11 + K-562 + COLO205 + SK-N-BE2 + OVCAR-8; settings: read-out: apparent Kd; compound concentrations: 100 nM and 1000 nM (sheet 'Samples'), CATDS: 3.1274331482211301E-2; n = 1
# SIK2 = test system: SIK2; parameters: species or system human, MV4-11 + K-562 + COLO205 + SK-N-BE2 + OVCAR-8; settings: read-out: apparent Kd; compound concentrations: 100 nM and 1000 nM (sheet 'Samples'), CATDS: 2.5744963506260699E-2; n = 1
# CLK1 = test system: CLK1; parameters: species or system human, MV4-11 + K-562 + COLO205 + SK-N-BE2 + OVCAR-8; settings: read-out: apparent Kd, n = 1
# CLK4 = test system: CLK4; parameters: species or system human, MV4-11 + K-562 + COLO205 + SK-N-BE2 + OVCAR-8; settings: read-out: apparent Kd, n = 1
# FLT4 = test system: FLT4; parameters: species or system human, MV4-11 + K-562 + COLO205 + SK-N-BE2 + OVCAR-8; settings: read-out: apparent Kd; compound concentrations: 100 nM and 1000 nM (sheet 'Samples'), CATDS: 1.8307563949858899E-2; n = 1
# [1] = compound concentrations:100 nM and 1000 nM (sheet 'Samples')
structure (smiles),measurement,setting,value
Cc1n[nH]c2cc(Nc3ccnc(Nc4cccc(CN5CCOCC5)c4)n3)ccc12 [GW682569X],potency estimated from few doses,"AAK1; compound concentrations: 100 nM and 1000 nM (sheet 'Samples'), CATDS: 0.12351757147220301",729 nM
same,potency estimated from few doses,"BMP2K; compound concentrations: 100 nM and 1000 nM (sheet 'Samples'), CATDS: 0.100079515212571",1250 nM
same,potency estimated from few doses,"Q6ZSR9; compound concentrations: 100 nM and 1000 nM (sheet 'Samples'), CATDS: 0.10935758268406801",981 nM
CNCC#Cc1c(F)ccc2c1/C(=C/c1[nH]ccc1OC)C(=O)N2.Cl [RO0281601-001],potency estimated from few doses,"AAK1; compound concentrations: 100 nM and 1000 nM (sheet 'Samples'), CATDS: 7.8599709029845199E-2",81.9 nM
same,potency estimated from few doses,"BMP2K; compound concentrations: 100 nM and 1000 nM (sheet 'Samples'), CATDS: 0.12287640268831",36.8 nM
same,potency estimated from few doses,"CSNK2A1;CSNK2A3; compound concentrations: 100 nM and 1000 nM (sheet 'Samples'), CATDS: 2.36611103564075E-2",1450 nM
same,potency estimated from few doses,"CSNK2A2; compound concentrations: 100 nM and 1000 nM (sheet 'Samples'), CATDS: 2.8196939656964501E-2",832 nM
same,potency estimated from few doses,"GAK; compound concentrations: 100 nM and 1000 nM (sheet 'Samples'), CATDS: 2.4779459392996701E-2",1240 nM
same,potency estimated from few doses,GSK3A; CATDS: 3.3017253821498199E-2,543 nM
same,potency estimated from few doses,GSK3B; CATDS: 2.9733635165772199E-2,717 nM
same,potency estimated from few doses,"MELK; compound concentrations: 100 nM and 1000 nM (sheet 'Samples'), CATDS: 2.1569826245294601E-2",2070 nM
same,potency estimated from few doses,NUAK1; CATDS: 0.165743265872908,22.7 nM
same,potency estimated from few doses,PAK4; CATDS: 2.65611791576283E-2,993 nM
same,potency estimated from few doses,"Q6ZSR9; compound concentrations: 100 nM and 1000 nM (sheet 'Samples'), CATDS: 7.9611520405697994E-2",79.9 nM
same,potency estimated from few doses,RET,625 nM
same,potency estimated from few doses,SIK2,1090 nM
FC(F)(F)c1ccc(-c2ncn(CCCN3CCOCC3)c2-c2ccncc2)cc1 [SB-217780],potency estimated from few doses,"AAK1; compound concentrations: 100 nM and 1000 nM (sheet 'Samples'), CATDS: 0.194449602003399",1890 nM
CN(C)CC(O)COc1ccc(Nc2nccc(-c3cnn4nc(N5CCOCC5)ccc34)n2)cc1 (stereo not drawn) [GW767488X],potency estimated from few doses,AAK1; [1],23.6 nM
same,potency estimated from few doses,BMP2K; [1],180 nM
same,potency estimated from few doses,CLK1; [1],54.1 nM
same,potency estimated from few doses,CLK4; [1],34.2 nM
same,potency estimated from few doses,CSNK2A1;CSNK2A3; [1],105 nM
same,potency estimated from few doses,CSNK2A2; [1],57.1 nM
same,potency estimated from few doses,GAK; [1],378 nM
same,potency estimated from few doses,MELK; [1],1490 nM
same,potency estimated from few doses,Q6ZSR9; [1],29.6 nM
COc1cc(Nc2nccc(-c3cnn4ncccc34)n2)cc(OC)c1 [GW801372X],potency estimated from few doses,"AAK1; compound concentrations: 100 nM and 1000 nM (sheet 'Samples'), CATDS: 3.8573145954119099E-2",184 nM
same,potency estimated from few doses,"BMP2K; compound concentrations: 100 nM and 1000 nM (sheet 'Samples'), CATDS: 1.7916348880173499E-2",1820 nM
same,potency estimated from few doses,"CLK1; compound concentrations: 100 nM and 1000 nM (sheet 'Samples'), CATDS: 0.124159144382542",18.2 nM
same,potency estimated from few doses,"CLK4; compound concentrations: 100 nM and 1000 nM (sheet 'Samples'), CATDS: 0.10081286200227101",26.6 nM
same,potency estimated from few doses,FLT4,1650 nM
same,potency estimated from few doses,GSK3A; CATDS: 2.1356053852556199E-2,929 nM
same,potency estimated from few doses,GSK3B; CATDS: 3.2546275447974102E-2,277 nM
same,potency estimated from few doses,NUAK1; CATDS: 5.2338687670537398E-2,94.5 nM
same,potency estimated from few doses,PAK4; CATDS: 2.0251882597793001E-2,1120 nM
same,potency estimated from few doses,"Q6ZSR9; compound concentrations: 100 nM and 1000 nM (sheet 'Samples'), CATDS: 3.9611085380352497E-2",173 nM
